This is a sample that favours compounds with a hit; in the whole collection about 19% have one here.
TDP1 cell noCPT = qHTS for Inhibitors of human tyrosyl-DNA phosphodiesterase 1 (TDP1): qHTS in cells in absence of CPT; Potency, µM (highest dose often 46.2 µM), for the others: top-dose activity change, negative = growth inhibition, usual class: inhibitors; 420,000 tested, 15% active; AID 686978, 2013; DT40 Tdp1-/- hTDP1 cells, no CPT, ATP luminescence, 48 h; further: potency means the concentration at half of the fitted maximal effect; nearly all actives have a fitted effect of over 55% in size
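Luminescent ATP content (CellTiter-Glo) served as the growth readout. Knockout chicken DT40 cells expressing human TDP1 were exposed to compounds without camptothecin for a minimum 48 hr at 37 °C.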
HT1080 IDH1KD tx = HT-1080 IDH1 knockdown cell toxicity (counter line); Potency, µM (series often up to 46.1 µM), for inactives: at the highest dose activity, negative = toxicity, most hits filed as cytotoxic; HT-1080 IDH1 knockdown viability, ATP luminescence, 48 h; AID 686971; 360,000 tested, 2% active;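 further: potency means the concentration at half of the fitted maximal effect; 0% = DMSO wells and -100% = cell-free medium wells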
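Luminescent ATP read-out (CellTiter-Glo, 10 min at room temperature) after 48 h compound exposure at 37 °C gave viability of IDH1-knockdown HT-1080 cells. Activity was normalised to DMSO and cell-free wells, then fitted as concentration-response curves.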
HT1080NT lethal = kills 2HG-producing HT-1080-NT fibrosarcoma cells; HT-1080-NT fibrosarcoma viability, CellTiter-Glo ATP luminescence, 48 h; Potency, µM (series often up to 46.1 µM), for the others: at the top dose activity, negative = less viability, hits mostly cytotoxic; 360,000 tested, 1.6% active; AID 686970;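 further: NT is the 2HG producing partner of a matched IDH1 knockdown line; potency means the concentration at half of the fitted maximal effect; 0% = DMSO-treated cells and -100% = media-only wells without cells; nearly all actives have a fitted effect of over 55% in size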
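Read-out is CellTiter-Glo luminescence after 10 minutes at room temperature, following 48 hours' compound treatment of HT-1080-NT cells (750 cells/well, RPMI, 5% FBS, 37 degrees C).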
DT40 TDP1 CPT = growth inhibition of DT40 Tdp1-/-;hTDP1 cells with camptothecin (screen for TDP1 inhibitors); 420,000 tested, 12% active; Potency, µM (top dose mostly 46.2 µM), without a hit: top-dose activity change, negative = growth inhibition, most hits filed as inhibitors; chicken DT40 Tdp1-/-;hTDP1 cells + 20 nM CPT, ATP luminescence, 48 h; AID 686979; further: potency means the concentration at half of the fitted maximal effect; nearly all actives have a fitted effect of over 55% in size
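Chicken DT40 Tdp1-/- cells stably complemented with human TDP1 were seeded at 400 cells/well in medium containing 20 nM camptothecin, exposed to pin-transferred compounds, and grown at 37 °C for at least 48 hr. Viability was read as ATP luminescence.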
IL-1B inflam inh = inflammasome signaling inhibition, IL-1 beta readout | AID 743279 | activity change, % at 57.5 µM | THP-1 LPS/ATP IL-1B secretion, AlphaLISA, 16 h; active compounds read low | 360,000 tested, 4.7% active; in the data active means activity change below about -50%; inconclusive means mostly about -30% to -49%
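THP-1 cells pretreated 1 hr with compounds (up to 57.5 uM final), then stimulated with LPS (250 ng/mL final) plus ATP (1.25 mM final); secreted IL-1B measured by AlphaLISA after 16 hr, decreased signal indicating inhibition.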
ELG1 DNA repair = blocks ELG1-dependent DNA repair in HEK293T cells; HEK293T ELG1-luciferase reporter, luminescence, 16 h; DNA damage induced by 5-fluorouridine; Potency, µM (highest dose often 46.1 µM), for inactives: top-dose activity change, negative = inhibition, usual class: inhibitors; 330,000 tested, 2.3% active; further: potency means the concentration at half of the fitted maximal effect; nearly all actives have a fitted effect of over 55% in size
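Step one: seed 2,000 cells per well. Step two: pin-transfer compound or DMSO alongside 5-fluorouridine. Step three: incubate 16 hr, 37 °C, 5% CO2. Step four: add ONE-Glo, wait 30 min, read luminescence.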
An asterisk follows results filed as active. Unless noted, the call rests on the fitted dose curve; in most records, active means well fitted curve in the direction sought with a large enough effect; inconclusive means small, poorly fitted or top-dose-only effect, or another doubt; inactive means no such curve, though single readings can be large; an effect the other way counts as inactive or inconclusive. Unless noted, on the % scale 0 is the no-effect control and ±100 the full control effect.

`NC(=S)N/N=C/c1cccnc1` gave TDP1 cell noCPT -3% and DT40 TDP1 CPT 13%.
`COc1ncnc(OC)c1S(=O)(=O)Nc1ccc(C(F)(F)F)cc1` gave TDP1 cell noCPT 2%, HT1080 IDH1KD tx 6%, HT1080NT lethal 5%, DT40 TDP1 CPT 2%, IL-1B inflam inh 19 and ELG1 DNA repair 4%.
CC[C@@H](C)[C@H](CNC)NC[C@@H](Cc1cccc2ccccc12)NCCc1cccc(C(F)(F)F)c1 was read as TDP1 cell noCPT inconclusive, HT1080 IDH1KD tx inconclusive, HT1080NT lethal inconclusive, DT40 TDP1 CPT 23µM*, IL-1B inflam inh -24 and ELG1 DNA repair inconclusive.
Cc1c(NC(=O)c2nn3c(C(F)(F)F)cc(-c4ccccc4)nc3c2Cl)c(=O)n(-c2ccccc2)n1C was read as TDP1 cell noCPT inconclusive, HT1080 IDH1KD tx 0%, HT1080NT lethal 19%, DT40 TDP1 CPT -2%, IL-1B inflam inh -51* and ELG1 DNA repair inconclusive.
CCN(Cc1ccccc1)C(=O)Cn1c(=O)n(Cc2ccccc2)c(=O)c2c1c1cc(OC)ccc1n2C was read as TDP1 cell noCPT inconclusive and DT40 TDP1 CPT 2%.
COc1ccc(C(CNc2ccc(S(=O)(=O)N3CCN(C)CC3)cc2[N+](=O)[O-])N(C)C)cc1 (stereo not given) was read as TDP1 cell noCPT 21µM*, HT1080 IDH1KD tx 5%, HT1080NT lethal -4%, DT40 TDP1 CPT -12%, IL-1B inflam inh -12 and ELG1 DNA repair -3%.
`CCN1CCN(c2ccc(S(=O)(=O)N3CCCCC3)cc2NC(=O)c2ccc(C)c(C)c2)CC1` gave TDP1 cell noCPT 23µM*, HT1080 IDH1KD tx -21%, HT1080NT lethal -28%, DT40 TDP1 CPT inconclusive and IL-1B inflam inh -10.
Screening NC(=O)c1sc2nccc(Nc3ccccc3)c2c1N returned TDP1 cell noCPT 21µM*, HT1080 IDH1KD tx -13%, HT1080NT lethal -7%, DT40 TDP1 CPT 10µM*, IL-1B inflam inh -12 and ELG1 DNA repair inconclusive.
`COc1ccc(CCNC2CC(=O)N(CCc3ccccc3)C2=O)cc1OC` (stereo not given) gave TDP1 cell noCPT -17%, HT1080 IDH1KD tx 3%, HT1080NT lethal 2%, DT40 TDP1 CPT 0%, IL-1B inflam inh -1 and ELG1 DNA repair -10%.
For Cc1cc(C(=O)NC2CC(C)(C)Cc3c2cnn3-c2ccccc2)n(C)n1 (stereo not given) the results were TDP1 cell noCPT inconclusive, HT1080 IDH1KD tx -13%, HT1080NT lethal 1%, DT40 TDP1 CPT inconclusive, IL-1B inflam inh 17 and ELG1 DNA repair 5%.
Screening O=[N+]([O-])c1ccc(Sc2nnnn2-c2ccccc2)nc1 returned TDP1 cell noCPT 3.7µM*, HT1080 IDH1KD tx 21µM*, HT1080NT lethal 16µM*, DT40 TDP1 CPT 3.3µM*, IL-1B inflam inh -97* and ELG1 DNA repair inconclusive.
COc1ccc(C(=O)Nc2ccc(Cl)cc2C(=O)NCc2ccco2)cc1 was read as TDP1 cell noCPT 6.5µM*, HT1080 IDH1KD tx -2%, HT1080NT lethal -28%, DT40 TDP1 CPT 5.2µM*, IL-1B inflam inh 25 and ELG1 DNA repair inconclusive.
`CCOc1ccc(NC(=O)CCC(=O)NNS(=O)(=O)c2ccccc2[N+](=O)[O-])cc1` gave TDP1 cell noCPT -11%, HT1080 IDH1KD tx 0%, HT1080NT lethal 10%, DT40 TDP1 CPT 4%, IL-1B inflam inh 2 and ELG1 DNA repair 5%.
`Cc1ccc(C)c(S(=O)(=O)N2CCN(Cc3cc4c(cc3O)OCO4)CC2)c1` gave TDP1 cell noCPT -36%, HT1080 IDH1KD tx 23%, HT1080NT lethal 9%, DT40 TDP1 CPT inconclusive, IL-1B inflam inh -21 and ELG1 DNA repair -3%.
For COc1ccc(NC(=O)COC(=O)Cc2coc3cc(OC)ccc23)c(OC)c1 the results were TDP1 cell noCPT 3%, HT1080 IDH1KD tx -9%, HT1080NT lethal -1%, DT40 TDP1 CPT 4%, IL-1B inflam inh 9 and ELG1 DNA repair 8%.
Screening COc1ccc(/C=N/OCC(=O)NC(c2ccccc2)c2ccccc2)cc1OC returned TDP1 cell noCPT 6.5µM*, HT1080 IDH1KD tx -14%, HT1080NT lethal -7%, DT40 TDP1 CPT 5.2µM*, IL-1B inflam inh 0 and ELG1 DNA repair -4%.
Screening COc1ccc(CN(Cc2ccco2)C(=O)COc2ccc(Cl)cc2C)cc1 returned TDP1 cell noCPT 21µM* and DT40 TDP1 CPT inconclusive.
For CCCOc1ccc(OC(=O)c2c(-c3ccccc3Cl)noc2C)cc1 the results were TDP1 cell noCPT -14% and DT40 TDP1 CPT -11%.
Cc1nn(CCCC(=O)NCCc2ccccc2)c(C)c1[N+](=O)[O-] was read as TDP1 cell noCPT inconclusive, HT1080 IDH1KD tx 14%, HT1080NT lethal inconclusive, DT40 TDP1 CPT 6%, IL-1B inflam inh -5 and ELG1 DNA repair 3%.
For O=C(CSc1nc2cc3ccccc3cc2[nH]1)Nc1ccc(F)cc1 the results were TDP1 cell noCPT 23µM*, HT1080 IDH1KD tx inconclusive, HT1080NT lethal inconclusive, DT40 TDP1 CPT inconclusive and IL-1B inflam inh -4.
O=S1(=O)c2c(F)cccc2OC(COc2ccccc2)CN1CCc1ccc(F)cc1 (stereo not given) was read as TDP1 cell noCPT 16µM*, HT1080 IDH1KD tx 6%, HT1080NT lethal 3%, DT40 TDP1 CPT inconclusive and IL-1B inflam inh -20.
For Cc1csc(NC(=O)c2cc([N+](=O)[O-])cc([N+](=O)[O-])c2)n1 the results were TDP1 cell noCPT 23µM*, HT1080 IDH1KD tx -3%, HT1080NT lethal 1%, DT40 TDP1 CPT inconclusive, IL-1B inflam inh 12 and ELG1 DNA repair -1%.
`NS(=O)(=O)c1ccc(N/N=C/c2cn(-c3ccccc3)nc2-c2ccccc2)c([N+](=O)[O-])c1` gave TDP1 cell noCPT 12µM*, HT1080 IDH1KD tx -14%, HT1080NT lethal -9%, DT40 TDP1 CPT 4.1µM*, IL-1B inflam inh -78* and ELG1 DNA repair 11%.
